Reference: PubChem BioAssay (Tox21)
A number with no mark means an inactive call. Results filed as inconclusive are left out. Entries that show only a call come without a potency. Calls of active or inactive are those of the source. Unless noted, the call rests on the fitted dose curve.

Experiments:
[1] = Nuclear factor erythroid 2-related factor 2/antioxidant responsive element (Nrf2/ARE) small molecule agonists: luciferase reporter gene qHTS assay in human keratinocytes (AID 1919969); further: nearly all actives have a fitted effect of over 35% in size; further: potency means the concentration at half of the fitted maximal effect
[2] = target: Gonadotropin-releasing hormone receptor (Homo sapiens) (UniProt P30968); test: Human gonadotropin-releasing hormone receptor (GnRHR) small molecule agonists, calcium flux assay in GnRHR-HEK293 cells (AID 1920063); further: nearly all actives have a fitted effect of over 35% in size
Sequence of Gonadotropin-releasing hormone receptor (Homo sapiens) (P30968 whole entry, looked up): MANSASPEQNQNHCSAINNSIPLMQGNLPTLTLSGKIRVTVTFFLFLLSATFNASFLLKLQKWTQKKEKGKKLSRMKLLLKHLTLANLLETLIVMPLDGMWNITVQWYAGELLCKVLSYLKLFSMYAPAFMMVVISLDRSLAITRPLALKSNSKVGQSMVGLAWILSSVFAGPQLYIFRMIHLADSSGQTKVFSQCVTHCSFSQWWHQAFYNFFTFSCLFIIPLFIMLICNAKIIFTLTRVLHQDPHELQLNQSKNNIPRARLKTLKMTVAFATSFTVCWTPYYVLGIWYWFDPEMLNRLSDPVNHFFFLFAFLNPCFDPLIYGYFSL
Method in brief: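 Fluorescence kinetics (480 nm excitation, 540 nm emission; 3 min, 1 s steps) report calcium mobilisation in human GnRHR-HEK293 cells in agonist mode. Dye incubation: 1 h, 37 C.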

[3] = target: KiSS-1 receptor (Homo sapiens) (UniProt Q969F8); test: Human kisspeptin (KISS1R) small molecule agonists, calcium flux assay in KISS1R-HEK293 cells (AID 1920064; active means well fitted activation curve with a large enough effect in the repeat runs)
Sequence of KiSS-1 receptor (Homo sapiens) (Q969F8 whole entry, looked up): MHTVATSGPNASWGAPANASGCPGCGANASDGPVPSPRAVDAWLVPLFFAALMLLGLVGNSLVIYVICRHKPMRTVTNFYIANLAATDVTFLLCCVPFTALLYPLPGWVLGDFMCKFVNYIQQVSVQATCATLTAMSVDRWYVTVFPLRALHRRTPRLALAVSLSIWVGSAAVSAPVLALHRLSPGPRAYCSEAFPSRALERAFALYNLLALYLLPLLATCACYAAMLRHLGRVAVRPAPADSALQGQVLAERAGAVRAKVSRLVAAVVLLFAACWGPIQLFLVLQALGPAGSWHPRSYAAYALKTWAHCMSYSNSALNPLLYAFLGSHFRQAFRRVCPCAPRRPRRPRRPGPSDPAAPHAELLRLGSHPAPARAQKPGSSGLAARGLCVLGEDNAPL
Method in brief: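 Measures KISS1R agonism through calcium-sensitive dye fluorescence in stably transfected HEK293 cells, read for 3 min after pin-tool compound delivery; 15-point titrations in triplicate.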

[4] = G protein-coupled receptor (GPCR) small molecule agonists, calcium flux assay: HEK293 wild type cell line counter screen (AID 1920065)
Method in brief: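 Readout: fluorescence at 480 nm excitation/540 nm emission, sampled at 1 s intervals for 3 min. Cells had been cultured 18 h, then dye-loaded 1 h at 37 C before compound or ATP addition.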

[5] = p53 small molecule agonists, cell-based qHTS assay with human liver microsomes (AID 1963577)
Method in brief: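 p53RE-bla cells, 4,000/well, compound added after 5 h, with human liver microsomes 0.5 mg/mL and NADPH 0.5 mg/mL final; 16 h at 37 C, then LiveBLAzer 2 h RT, fluorescence.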

[6] = p53 small molecule agonists, cell-based qHTS assay with rat liver microsomes (AID 1963578)
Method in brief: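 p53RE-bla cells, 4,000/well, pre-incubated 5 h, then given compounds plus rat liver microsomes (0.5 mg/mL final) and NADPH (0.5 mg/mL final). Incubation 16 h at 37 C; beta-lactamase reporter read by LiveBLAzer fluorescence after 2 h at room temperature.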

[7] = p53 small molecule agonists, cell-based qHTS assay with human liver microsomes: qHTS cell viability counter screen (AID 1963579); further: nearly all actives have a fitted effect of over 45% in size
Method in brief: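 p53RE-bla cells, 4,000/well, dosed 5 hours after plating, with human liver microsomes (0.5 mg/mL final) plus NADPH (0.5 mg/mL final), 16 hours at 37 C. Viability read as CellTiter-Glo luminescence after 30 min at room temperature.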

[8] = p53 small molecule agonists, cell-based qHTS assay with rat liver microsomes: qHTS cell viability counter screen (AID 1963580); further: nearly all actives have a fitted effect of over 45% in size
Method in brief: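 HCT-116 p53RE-bla, 4,000 cells/well, 5 h pre-incubation; cpd + rat liver microsomes 0.5 mg/mL + NADPH 0.5 mg/mL (final); 16 h, 37 C; CellTiter-Glo, 30 min RT; luminescence.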

[9] = p53 small molecule agonists, cell-based qHTS assay: qHTS cell viability counter screen (AID 1963581); further: nearly all actives have a fitted effect of over 45% in size
Method in brief: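 In the same plates used for the p53 bla reporter, HCT-116 cells given compounds for 16 h at 37 C received CellTiter-Glo; luminescence was recorded 30 min later at room temperature.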

[10] = cAMP Responsive Elements (CRE) small molecule agonists, cell-based qHTS assay (AID 1963590)
Method in brief: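 Cell line: CRE-bla HEK 293T; medium DMEM/10% dialyzed FBS/0.1 mM NEAA/1 mM pyruvate/25 mM HEPES; 3 h compound exposure; beta-lactamase FRET readout after 2 h substrate loading at RT.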

[11] = cAMP Responsive Elements (CRE) small molecule antagonists, cell-based qHTS assay (AID 1963591; active means well fitted inhibition curve with a large enough effect in the signal ratio in the repeat runs, not every such curve was filed as active; the % refers to the signal ratio)
Method in brief: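 Inhibition of NKH477-driven (0.25 uM final) CRE-beta-lactamase signal in HEK293T cells, 3 h compound exposure at 37 °C, detected by FRET substrate fluorescence.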

[12] = target: Beta-2 adrenergic receptor (Homo sapiens) (UniProt P07550); test: Adrenergic beta2 receptor (ADRB2) small molecule antagonists, cell-based qHTS assay (AID 1963592); further: nearly all actives have a fitted effect of over 50% in size; further: potency means the concentration at half of the fitted maximal effect
Sequence of Beta-2 adrenergic receptor (Homo sapiens) (P07550 whole entry, looked up): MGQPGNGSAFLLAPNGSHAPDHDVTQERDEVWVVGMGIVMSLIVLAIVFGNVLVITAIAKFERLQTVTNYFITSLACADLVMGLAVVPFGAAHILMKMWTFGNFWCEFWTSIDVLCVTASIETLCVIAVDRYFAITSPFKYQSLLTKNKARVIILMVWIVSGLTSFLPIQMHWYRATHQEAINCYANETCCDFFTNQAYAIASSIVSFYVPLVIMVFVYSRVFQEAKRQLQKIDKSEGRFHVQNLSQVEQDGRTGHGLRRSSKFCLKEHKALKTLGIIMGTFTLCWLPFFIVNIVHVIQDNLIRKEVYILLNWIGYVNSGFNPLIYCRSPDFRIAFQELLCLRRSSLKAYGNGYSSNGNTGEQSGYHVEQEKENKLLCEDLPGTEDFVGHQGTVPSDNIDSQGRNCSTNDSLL
Method in brief: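 Cells (CHO, stable ADRB2 overexpression) incubated 18-20hr at 37C; compounds added from DMSO; agonist mix (1nM isoproterenol, 100uM IBMX, 25uM Ro-20-1724) added; 0.5hr RT; d2-cAMP and anti-cAMP-cryptate added; 1hr RT; 665/615 nm read.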

[13] = target: D(2) dopamine receptor (Homo sapiens) (UniProt P14416); test: Dopamine D2 receptor (DRD2) small molecule antagonists, cell-based qHTS assay (AID 1963595; active means well fitted inhibition curve with a large enough effect in the signal ratio in the repeat runs, with a control signal flat; the % refers to the signal ratio)
Sequence of D(2) dopamine receptor (Homo sapiens) (P14416 whole entry, looked up): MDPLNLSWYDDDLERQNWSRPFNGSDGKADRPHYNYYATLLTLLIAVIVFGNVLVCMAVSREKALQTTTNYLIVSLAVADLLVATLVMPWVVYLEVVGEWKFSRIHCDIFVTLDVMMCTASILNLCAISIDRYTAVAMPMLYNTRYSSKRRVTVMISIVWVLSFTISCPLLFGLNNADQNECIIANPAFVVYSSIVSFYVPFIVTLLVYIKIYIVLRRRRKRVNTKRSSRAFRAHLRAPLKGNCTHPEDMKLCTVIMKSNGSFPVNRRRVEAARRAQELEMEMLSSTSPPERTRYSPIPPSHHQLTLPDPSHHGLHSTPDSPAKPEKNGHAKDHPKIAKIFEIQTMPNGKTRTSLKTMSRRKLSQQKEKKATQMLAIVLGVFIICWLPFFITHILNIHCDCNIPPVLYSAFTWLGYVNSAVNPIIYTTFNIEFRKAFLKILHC
Method in brief: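 Human DRD2 antagonist qHTS measuring cAMP by HTRF. The cells are exposed to compound for 10 min, then to NKH477 (200 nM) and quinpirole (12 nM) for 30 min at RT, with Ro20-1724 (0.1 mM) present throughout.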

[14] = target: 5-hydroxytryptamine receptor 2A (Homo sapiens) (UniProt P28223); test: 5-hydroxytryptamine receptor 2A (HTR2A) small molecule agonists, cell-based qHTS assay (AID 1963587); further: nearly all actives have a fitted effect of over 30% in size
Sequence of 5-hydroxytryptamine receptor 2A (Homo sapiens) (P28223 whole entry, looked up): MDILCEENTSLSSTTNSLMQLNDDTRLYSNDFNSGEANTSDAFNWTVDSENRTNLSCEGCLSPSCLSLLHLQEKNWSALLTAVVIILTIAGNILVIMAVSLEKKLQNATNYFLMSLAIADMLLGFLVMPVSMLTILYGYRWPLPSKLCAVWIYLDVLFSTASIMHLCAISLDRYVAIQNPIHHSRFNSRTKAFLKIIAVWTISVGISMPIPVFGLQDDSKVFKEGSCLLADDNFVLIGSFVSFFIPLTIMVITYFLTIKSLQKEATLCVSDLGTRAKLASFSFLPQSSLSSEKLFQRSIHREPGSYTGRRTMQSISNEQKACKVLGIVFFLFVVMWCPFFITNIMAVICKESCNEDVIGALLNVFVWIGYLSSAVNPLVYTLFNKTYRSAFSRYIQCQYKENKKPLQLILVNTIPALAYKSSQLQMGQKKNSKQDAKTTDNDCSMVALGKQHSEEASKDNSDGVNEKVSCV
Method in brief: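 Kinetic calcium-flux fluorescence (2 min, 1 sec intervals) after compound addition in agonist mode. HTR2A-CHO cells were cultured 18 h, then dye-loaded 1 h at 37 C.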

[15] = target: Muscarinic acetylcholine receptor M1 (Homo sapiens) (UniProt P11229); test: Cholinergic receptor muscarinic 1 (CHRM1) small molecule antagonists, cell-based qHTS assay (AID 1963588); further: nearly all actives have a fitted effect of over 40% in size
Sequence of Muscarinic acetylcholine receptor M1 (Homo sapiens) (P11229 whole entry, looked up): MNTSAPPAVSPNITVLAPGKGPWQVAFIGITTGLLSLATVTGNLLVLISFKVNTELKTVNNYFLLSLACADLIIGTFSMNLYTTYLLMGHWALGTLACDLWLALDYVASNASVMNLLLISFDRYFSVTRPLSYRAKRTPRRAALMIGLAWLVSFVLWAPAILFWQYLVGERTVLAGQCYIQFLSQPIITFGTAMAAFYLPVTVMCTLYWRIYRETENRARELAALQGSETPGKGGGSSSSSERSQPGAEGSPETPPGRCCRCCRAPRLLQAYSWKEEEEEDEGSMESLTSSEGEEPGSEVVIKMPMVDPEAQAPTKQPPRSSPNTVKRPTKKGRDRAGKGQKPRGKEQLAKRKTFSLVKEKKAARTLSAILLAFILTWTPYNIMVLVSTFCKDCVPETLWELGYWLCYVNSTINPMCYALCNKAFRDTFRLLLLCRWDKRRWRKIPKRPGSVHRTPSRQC
Method in brief: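 CHRM1-CHO calcium-flux assay, antagonist mode. Cells were seeded 18 h, dye-loaded 1 h at 37 C and given compound for 5 min at RT, then acetylcholine was added at 50nM. FDSS fluorescence was read 3 min; 15 concentrations, three runs.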

[16] = target: Muscarinic acetylcholine receptor M1 (Homo sapiens) (UniProt P11229); test: Cholinergic receptor muscarinic 1 (CHRM1) small molecule agonists, cell-based qHTS assay (AID 1963589); further: nearly all actives have a fitted effect of over 35% in size
Method in brief: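 Each compound was tested at 15 concentrations across three independent runs on dye-loaded CHO cells stably expressing human CHRM1, reading intracellular calcium fluorescence kinetically at 1 sec intervals.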

[17] = target: 5-hydroxytryptamine receptor 2A (Homo sapiens) (UniProt P28223); test: 5-hydroxytryptamine receptor 2A (HTR2A) small molecule antagonists, cell-based qHTS assay (AID 1963586); further: nearly all actives have a fitted effect of over 45% in size; further: potency means the concentration at half of the fitted maximal effect
Method in brief: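 Antagonist-mode intracellular calcium assay: DOI (4 nM) added after 5 min compound pre-incubation at room temperature to dye-loaded HTR2A-CHO cells. Fluorescence followed for 3 min, sampled every second.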

[18] = target: D(2) dopamine receptor (Homo sapiens) (UniProt P14416); test: Dopamine D2 receptor (DRD2) small molecule agonists, cell-based qHTS assay (AID 1963594); further: nearly all actives have a fitted effect of over 35% in size
Method in brief: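 cAMP accumulation in DRD2-HEK293 cells measured by HTRF after 1 h detection; compounds added 10 min before NKH477 (200nM […]) forskolin-analogue stimulation, 30 min at room temperature, with Ro20-1724 present at 0.1 mM final.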

[19] = p53 small molecule agonists, cell-based qHTS assay (AID 1963582; active means well fitted activation curve with a large enough effect in the signal ratio in the repeat runs, not every such curve was filed as active; the % refers to the signal ratio)
Method in brief: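 Compounds are pin-transferred in DMSO onto p53RE-bla cells and incubated 16 h at 37 C. The B/G FRET beta-lactamase substrate is then applied for 2 h at RT and fluorescence recorded.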

[20] = target: Beta-2 adrenergic receptor (Homo sapiens) (UniProt P07550); test: Adrenergic beta2 receptor (ADRB2) small molecule agonists, cell-based qHTS assay (AID 1963593);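 further: CHO cells stably overexpressing human ADRB2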
Method in brief: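 CHO cells stably over-expressing ADRB2 were plated overnight at 37C, then dosed with compounds plus a stimulation mix containing 100uM IBMX and 25uM Ro-20-1724 for 0.5hr at room temperature. cAMP was measured by HTRF competition, 1hr.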

Row | SMILES | Potency [1] | Potency [2] | outcome [3] | outcome [4] | Potency [5] | Potency [6] | Potency [7] | Potency [8] | Potency [9] | Potency [10] | Potency [11] | Potency [12] | Potency [13] | Potency [14] | Potency [15] | Potency [16] | Potency [17] | Potency [18] | Potency [19] | Potency [20]
1 | NC(=O)N1c2ccccc2CC(=O)c2ccccc21 | inactive | inactive | inactive | inactive | inactive | inactive | inactive | inactive | inactive | inactive | inactive | inactive | inactive | – | – | – | – | – | – | –
2 | Nc1cc(Cl)c(O)c(Cl)c1 | 54.5 µM (active) | inactive | inactive | inactive | inactive | inactive | inactive | inactive | inactive | – | – | – | – | inactive | inactive | inactive | – | – | – | –
3 | O[C@@H](CNC[C@H](O)[C@H]1CCc2cc(F)ccc2O1)[C@@H]1CCc2cc(F)ccc2O1 | inactive | inactive | inactive | inactive | inactive | inactive | inactive | – | – | inactive | inactive | 0.15 µM (active) | – | – | inactive | – | 18.3 µM (active) | inactive | – | –
4 | CCCCCCCCOc1ccccc1C(=O)Nc1ccc(C(=O)OCC[N+](C)(CC)CC)cc1 | inactive | inactive | inactive | inactive | inactive | inactive | inactive | inactive | inactive | – | – | – | – | – | – | inactive | – | inactive | – | –
5 | Clc1cc(Cl)nc(Cl)n1 | inactive | inactive | inactive | inactive | inactive | inactive | inactive | inactive | – | inactive | inactive | inactive | inactive | inactive | – | inactive | inactive | – | inactive | –
6 | CN(C)C/C=C(/c1ccc(Br)cc1)c1cccnc1 | inactive | inactive | inactive | inactive | inactive | inactive | inactive | – | inactive | inactive | inactive | – | – | – | inactive | inactive | inactive | – | inactive | inactive
7 | Cc1cccc(C)c1OCC(=O)N[C@@H](Cc1ccccc1)[C@@H](O)C[C@H](Cc1ccccc1)NC(=O)[C@H](C(C)C)N1CCCNC1=O | inactive | inactive | inactive | inactive | inactive | inactive | inactive | inactive | inactive | – | – | inactive | inactive | – | – | inactive | inactive | inactive | – | –
8 | O=C1c2ccccc2C(=O)N1CO | inactive | inactive | inactive | inactive | inactive | inactive | inactive | inactive | – | inactive | inactive | inactive | inactive | inactive | inactive | inactive | – | inactive | inactive | inactive
9 | O=Cc1cccc(Br)c1 | inactive | inactive | inactive | inactive | inactive | inactive | – | inactive | inactive | inactive | inactive | inactive | inactive | inactive | inactive | inactive | inactive | inactive | – | inactive
10 | NS(=O)(=O)c1cc(C(=O)O)cc(N2CCCC2)c1Oc1ccccc1 | inactive | inactive | inactive | inactive | inactive | inactive | inactive | inactive | – | inactive | inactive | inactive | inactive | inactive | inactive | inactive | inactive | inactive | inactive | inactive
11 | CC1(C)S[C@@H]2[C@H](N=CN3CCCCCC3)C(=O)N2[C@H]1C(=O)O | inactive | inactive | inactive | inactive | inactive | inactive | inactive | inactive | inactive | inactive | inactive | inactive | inactive | – | inactive | inactive | inactive | inactive | – | –
12 | Cc1ccnc(NS(=O)(=O)c2ccc(N)cc2)n1 | inactive | inactive | inactive | inactive | inactive | inactive | inactive | – | inactive | inactive | inactive | inactive | inactive | – | – | – | – | – | – | –
13 | COc1ccc(Nc2ccc(OC)cc2)cc1 | 27.8 µM (active) | inactive | inactive | inactive | inactive | inactive | inactive | inactive | – | inactive | inactive | inactive | inactive | inactive | inactive | inactive | inactive | inactive | – | –
14 | O=[N+]([O-])c1ccc(/C=N\O)o1 | 23.7 µM (active) | inactive | inactive | inactive | inactive | inactive | – | inactive | inactive | inactive | inactive | – | inactive | inactive | inactive | inactive | inactive | inactive | – | inactive
15 | CCCCCCCCCOC(=O)c1ccccc1C(=O)OCCCCCCCCC | inactive | inactive | inactive | inactive | inactive | inactive | inactive | inactive | – | inactive | inactive | inactive | inactive | inactive | inactive | inactive | inactive | inactive | – | –
16 | COc1ccc(-c2cc(=O)c3c(O)cc(O[C@@H]4O[C@H](CO[C@@H]5O[C@@H](C)[C@H](O)[C@@H](O)[C@H]5O)[C@@H](O)[C@H](O)[C@H]4O)cc3o2)cc1O | inactive | inactive | inactive | inactive | inactive | inactive | inactive | inactive | – | inactive | inactive | inactive | inactive | inactive | inactive | inactive | – | inactive | inactive | inactive
17 | COc1c(C)c2c(c(O)c1C/C=C(\C)CCC(=O)O)C(=O)OC2 | inactive | inactive | inactive | inactive | inactive | inactive | inactive | inactive | – | – | – | inactive | inactive | – | – | – | – | inactive | – | inactive
